Source: PubChem BioAssay
Activity calls are given as the source filed them.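 How the source made its calls: active means compounds that lower survival of HCT116 colon cancer cells in the luminescence readout, no numeric limit stated; inactive means the rest.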

test: HCT116 colon cancer cell growth inhibition, primary screen, CellTiter-Glo luminescence, NPC library (AID 1117342); details: at 20 µM (top of the series)

| Compound | inhibition of viability |
| --- | --- |
| O=C1NCCN1CCN1CCC(c2cn(-c3ccc(F)cc3)c3ccc(Cl)cc23)CC1 | 100% (active) |
| CC(CN(C)C)C(C)(O)Cc1ccc(Cl)cc1 (centres undefined) | 17.4% (inactive) |
| O=c1[nH]c(=O)n([C@H]2CCCO2)cc1F | 16% (inactive) |
| O=C(CCCl)NCCc1ccccc1 | -2.8% (inactive) |
| COc1cc(O)c(C(=O)c2ccccc2)cc1S(=O)(=O)O | -1.4% (inactive) |
| CCNC(=O)/C=C/c1cccc(Br)c1 | -8.7% (inactive) |
| Nc1c[n+](N2CCOCC2)no1 | -13.8% (inactive) |
| O=C(OCCOCCO)c1ccccc1Nc1cccc(C(F)(F)F)c1 | 81.8% (active) |
| CCOC(=O)[C@@](C)(N)Cc1ccc(O)c(O)c1 | 20% (inactive) |
| CCCCC(O)c1ccccc1 (centres undefined) | 5.3% (inactive) |
| Cn1c(=O)c2c(ncn2CC(=O)O)n(C)c1=O | 12.3% (inactive) |
| O=P(O)(O)C(Cl)(Cl)P(=O)(O)O | 11.1% (inactive) |
| CO/N=C(\C(=O)N[C@@H]1C(=O)N2C(C(=O)O)=C(CSc3nc(=O)c(O)nn3C)CS[C@H]12)c1csc(N)n1 | -9.17% (inactive) |
| NC(=O)C(c1ccccc1)(c1ccccc1)[C@@H]1CCN(CCc2ccc3c(c2)CCO3)C1 | 35.1% (inactive) |
| NCCNCCNCCNCCN | 16% (inactive) |
| C#C[C@]1(O)CC[C@H]2[C@@H]3CCc4cc(OC5CCCC5)ccc4[C@H]3CC[C@@]21C | 101% (active) |
| O=C(NCCCN1CCOCC1)c1ccc(Cl)cc1 | 0% (inactive) |
| CC[C@H](C)[C@H](N)C(=O)O | -13.2% (inactive) |
| Cc1nc2ccccc2n1Cc1ccc(Cl)cc1 | 45.2% (inactive) |
| C[N+](C)(C)CC(O)CC(=O)[O-] (centres undefined) | -0.3% (inactive) |

| Compound | inhibition of viability |
| --- | --- |
| CN1CC[C@H](c2c(O)cc(O)c3c(=O)cc(-c4ccccc4Cl)oc23)[C@H](O)C1 | 54.4% (active) |
| COc1ccc(-n2nc(CCC(=O)N(C)O)cc2-c2ccc(Cl)cc2)cc1 | 94.4% (active) |
| O=C(O)CCCCC(=O)O | -4.8% (inactive) |
| Cc1cccn2c(=O)c(-c3nnn[nH]3)cnc12 | 13.5% (inactive) |
| Cc1cc(CC(C)CC(C)(C)C)n(O)c(=O)c1 (centres undefined) | 67.2% (active) |
| CCC1C(=O)OCC1Cc1cncn1C (centres undefined) | 8.9% (inactive) |
| O=C1OC2(c3ccccc31)c1cc(I)c(O)c(I)c1Oc1c2cc(I)c(O)c1I | -2.6% (inactive) |
| N[C@@H](Cc1ccc(O)cc1)C(=O)O | 3.9% (inactive) |
| CCOCCn1c(N2CCCN(C)CC2)nc2ccccc21 | 8.5% (inactive) |
| O=C1NCN(c2ccccc2)C12CCN(CCCC(c1ccc(F)cc1)c1ccc(F)cc1)CC2 | 99.6% (active) |
| CCN(CC)C(=O)Nc1ccc(OCC(O)CNC(C)(C)C)c(C(C)=O)c1 (centres undefined) | 12% (inactive) |
| Cc1ncc([N+](=O)[O-])n1C | -2.3% (inactive) |
| CN(C)CCOC1=Cc2ccccc2Sc2ccc(Cl)cc21 | 99% (active) |
| C[C@]1(Cn2ccnn2)[C@H](C(=O)O)N2C(=O)C[C@H]2S1(=O)=O | 3.3% (inactive) |
| CCOc1ccccc1C(N)=O | 22.9% (inactive) |
| N#Cc1cc(NC(=O)C(=O)O)c(Cl)c(NC(=O)C(=O)O)c1 | -4.9% (inactive) |
| Clc1cc(Cl)c(OCC#CI)cc1Cl | 92% (active) |
| CCCCC(CC)COC(=O)c1ccccc1O (centres undefined) | 2.2% (inactive) |
| CCOc1ccccc1OCC1CNCCO1 (centres undefined) | 32.4% (inactive) |
